According to PubChem BioAssay (NCATS):
Where “and” joins values, the source holds several entries; their conditions need not be identical. Equal values may be shown once. Records with an inconclusive call do not appear. Calls of active or inactive are those of the source. Unless noted, the call rests on the fitted dose curve; in most records, active means well fitted curve in the direction sought with a large enough effect; inconclusive means small, poorly fitted or top-dose-only effect, or another doubt; inactive means no such curve, though single readings can be large; an effect the other way counts as inactive or inconclusive.

Columns and labels:
[1] = Primary qHTS for small molecule stabilizers of the endoplasmic reticulum resident proteome: Secreted ER Calcium Modulated Protein (SERCaMP) assay (AID 1508630); further: potency means the concentration at half of the fitted maximal effect; on activity change, negative = inhibition: on the % scale 0 is the no-effect control and ±100 the full control effect
Outline: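 GLuc-SERCaMP-expressing SH-SY5Y cells, pretreated 16 h with compound, are challenged with thapsigargin to empty ER calcium stores; after 4 h, coelenterazine is added directly to the medium and luminescence is imaged.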

[2] = biological target: Cytochrome P450 2D6 (Homo sapiens) (UniProt P10635); experiment: Cytochrome P450 family 2 subfamily D member 6 (CYP2D6) small molecule antagonists: luciferase biochemical (cell-free) qHTS assay (AID 1645840; active means well fitted curve in the direction sought with a large enough effect in the repeat runs; an effect the other way counts as inactive or inconclusive; further: nearly all actives have a fitted effect of over 55% in size; further: potency means the concentration at half of the fitted maximal effect; on activity change, negative = inhibition: on the % scale 0 is the no-effect control and ±100 the full control effect)
Cytochrome P450 2D6 (Homo sapiens), sequence (P10635 whole entry, looked up): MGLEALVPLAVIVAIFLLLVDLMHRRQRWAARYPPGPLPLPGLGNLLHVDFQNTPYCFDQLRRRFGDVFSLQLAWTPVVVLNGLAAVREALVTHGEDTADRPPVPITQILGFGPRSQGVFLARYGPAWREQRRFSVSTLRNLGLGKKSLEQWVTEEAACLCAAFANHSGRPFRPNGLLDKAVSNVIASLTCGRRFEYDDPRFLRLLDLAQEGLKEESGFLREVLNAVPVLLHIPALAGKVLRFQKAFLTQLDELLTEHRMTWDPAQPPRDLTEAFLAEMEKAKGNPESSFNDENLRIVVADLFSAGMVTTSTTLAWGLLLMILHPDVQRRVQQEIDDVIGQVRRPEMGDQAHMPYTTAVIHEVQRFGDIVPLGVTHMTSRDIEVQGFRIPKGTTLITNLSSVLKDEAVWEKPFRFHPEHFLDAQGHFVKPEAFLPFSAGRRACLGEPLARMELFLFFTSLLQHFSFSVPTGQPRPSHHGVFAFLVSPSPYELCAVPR
Outline: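 P450-Glo luminescent screen: recombinant CYP2D6 enzyme–proluciferin substrate mix preincubated with compound 10 min at room temperature, then NADPH regeneration added for 1 h at room temperature. Detection reagent added for 20 min; luciferin light read as relative luminescence units.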

[3] = biological target: Cytochrome P450 2C9 (Homo sapiens) (UniProt P11712); experiment: Cytochrome P450 family 2 subfamily C member 9 (CYP2C9) small molecule antagonists: luciferase biochemical (cell-free) qHTS assay (AID 1645842; active means well fitted curve in the direction sought with a large enough effect in the repeat runs; an effect the other way counts as inactive or inconclusive; further: nearly all actives have a fitted effect of over 55% in size; further: potency means the concentration at half of the fitted maximal effect; on activity change, negative = inhibition: on the % scale 0 is the no-effect control and ±100 the full control effect)
Cytochrome P450 2C9 (Homo sapiens), sequence (P11712 whole entry, looked up): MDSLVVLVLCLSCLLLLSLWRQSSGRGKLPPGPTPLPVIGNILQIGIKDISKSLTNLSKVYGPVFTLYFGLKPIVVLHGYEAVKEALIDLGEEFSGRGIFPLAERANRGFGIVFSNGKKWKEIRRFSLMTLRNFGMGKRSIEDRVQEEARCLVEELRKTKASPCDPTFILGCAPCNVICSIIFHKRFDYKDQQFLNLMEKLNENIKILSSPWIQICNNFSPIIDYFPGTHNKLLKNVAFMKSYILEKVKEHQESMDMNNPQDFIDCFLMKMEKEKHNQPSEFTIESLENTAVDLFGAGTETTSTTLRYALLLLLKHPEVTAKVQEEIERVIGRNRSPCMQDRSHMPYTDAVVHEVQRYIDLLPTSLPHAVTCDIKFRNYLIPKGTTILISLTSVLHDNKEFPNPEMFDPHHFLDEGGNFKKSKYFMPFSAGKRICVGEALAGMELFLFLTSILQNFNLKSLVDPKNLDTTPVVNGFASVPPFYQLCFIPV
Outline: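 Luminescence, after 20 min with luciferin detection reagent, reflected CYP2C9 turnover during a 1 h NADPH-driven reaction at 37C. Enzyme-substrate mix contained 0.4% bovine serum albumin and was preincubated with compound 10 min at room temperature.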

[4] = Primary qHTS for inhibitors of nuclear receptor binding SET domain protein 2 (NSD2) in an isogenic RCH-ACV NSD2 p.E1099K mutant (9B) (AID 1645876); further: nearly all actives have a fitted effect of over 70% in size; further: potency means the concentration at half of the fitted maximal effect
[5] = Primary qHTS for inhibitors of nuclear receptor binding SET domain protein 2 (NSD2) in an RCH-ACV wild type WT cells (2C) (AID 1645877); further: nearly all actives have a fitted effect of over 70% in size; further: potency means the concentration at half of the fitted maximal effect
[6] = biological target: Catechol O-methyltransferase (Homo sapiens) (UniProt P21964); experiment: Confirmatory Screen for Target Class Profiling of Small Molecule Inhibitors of Methyltransferases (AID 1745852); conditions: MTase-Glo luminescence, SAH detection, recombinant enzyme; measured here: COMT max response; stronger effect = lower value; on activity change, negative = inhibition: on the % scale 0 is the no-effect control and ±100 the full control effect
Catechol O-methyltransferase (Homo sapiens), sequence (P21964 whole entry, looked up): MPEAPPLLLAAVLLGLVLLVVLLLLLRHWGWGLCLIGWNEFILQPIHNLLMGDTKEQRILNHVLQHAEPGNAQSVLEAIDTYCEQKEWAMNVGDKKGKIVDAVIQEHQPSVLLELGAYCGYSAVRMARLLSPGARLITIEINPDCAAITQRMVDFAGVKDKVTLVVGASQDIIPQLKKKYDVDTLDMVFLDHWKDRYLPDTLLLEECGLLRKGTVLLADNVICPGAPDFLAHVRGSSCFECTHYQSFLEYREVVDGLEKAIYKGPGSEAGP

[7] = biological target: Guanidinoacetate N-methyltransferase (Homo sapiens) (UniProt Q14353); experiment: as above; conditions: MTase-Glo luminescence, SAH detection, recombinant enzyme; activity change, negative = inhibition: at 57.3 µM (top of the series) unless noted

SMILES | Potency [1] | Potency [2] | Potency [3] | Potency [4] | Potency [5] | activity [6] [%] | activity change, negative = inhibition [7] [%]
COc1ccc2c(c1)CC[C@@H](CN(C)CC(=O)O)[C@H]2c1ccccc1 | inactive | inactive | inactive | inactive | – | – | –
CCOc1ccccc1OCCNC(C)Cc1ccc(OC)c(S(N)(=O)=O)c1 (centres undefined) | inactive | 10.7 µM (active) | inactive | inactive | inactive | – | –
CN(C)CC(C)(C)CNc1nn2c(-c3ccccc3)nnc2cc1C1CCC1 | inactive | 2.13 µM (active) | 8.49 µM (active) | inactive | inactive | – | –
Cc1cc(Nc2nc(N[C@@H](C)c3ccc(F)cc3)c(C#N)cc2F)n[nH]1 | inactive | 26.8 µM (active) | 1.9 µM (active) | 578 nM (active) and 934 nM (active) | 578 nM (active) and 742 nM (active) | -4.92 | 0
Cn1cncc1[C@@](N)(c1ccc(Cl)cc1)c1ccc2c(c1)c(-c1cccc(Cl)c1)cc(=O)n2C | inactive | 16.9 µM (active) | 0.169 µM (active) | inactive | inactive | – | –
COc1cc(Nc2ncc(F)c(Nc3ccc4c(n3)N(COP(=O)(O)O)C(=O)C(C)(C)O4)n2)cc(OC)c1OC | inactive | inactive | 10.7 µM (active) | 1.29 µM (active) and 5.17 µM (active) and 1.48 µM (active) | – | – | –
O=C(Nc1nc2cccc(-c3ccc(CN4CCS(=O)(=O)CC4)cc3)n2n1)C1CC1 | inactive | inactive | inactive | 14.5 µM (active) and 14.8 µM (active) | 18.3 µM (active) and 9.34 µM (active) | – | –
CN1CCN(Cc2ccc(NC(=O)Nc3ccc(Oc4cc(NC(=O)C5CC5)ncn4)cc3)cc2C(F)(F)F)CC1 | inactive | 8.49 µM (active) | 10.7 µM (active) | 91.6 nM (active) and 166 nM (active) | 91.6 nM (active) and 186 nM (active) | – | –
Cn1cc(-c2ccncc2)c(-c2ccc(OCc3ccc4ccccc4n3)cc2)n1 | inactive | 7.56 µM (active) | 0.601 µM (active) | 12.9 µM (active) | 14.5 µM (active) | – | –
CC(=O)c1c(C)c2cnc(Nc3ccc(N4CCNCC4)cn3)nc2n(C2CCCC2)c1=O | 5.95 µM (active) | inactive | inactive | 1.48 µM (active) | 1.32 µM (active) | – | –
Nc1ccn([C@@H]2CS[C@H](CO)O2)c(=O)n1 | inactive | inactive | inactive | inactive | inactive | – | –
COc1ccc(C(=O)CC2(O)C(=O)Nc3c(Cl)ccc(Cl)c32)cc1 (centres undefined) | inactive | inactive | 16.9 µM (active) and 15.1 µM (active) | 2.58 µM (active) | – | – | –
Nc1nc(Nc2ccc(S(N)(=O)=O)cc2)nn1C(=O)c1c(F)cccc1F | inactive | inactive | 0.12 µM (active) | 1.63 µM (active) and 2.35 µM (active) | 1.63 µM (active) and 1.86 µM (active) | – | –
Cc1ccc(C(=O)Nc2cccc(C(F)(F)F)c2)cc1-c1ccc2nc(NCCN3CCOCC3)ncc2c1 | inactive | 12 µM (active) | 1.69 µM (active) | 1.45 µM (active) and 2.63 µM (active) | 1.83 µM (active) and 4.17 µM (active) | – | –
NC(=O)c1c(OCc2c(F)cc(Br)cc2F)nsc1NC(=O)NCCCCN1CCCC1 | inactive | 10.7 µM (active) | 16.9 µM (active) | 10.5 µM (active) | 7.42 µM (active) | – | –
COc1cc(C)c(Sc2cnc(NC(=O)c3ccc(CNC(C)C(C)C)cc3)s2)cc1C(=O)N1CCN(C(C)=O)CC1 (centres undefined) | inactive | 21.3 µM (active) | 0.536 µM (active) | 8.33 µM (active) and 7.28 µM (active) | 8.33 µM (active) and 5.78 µM (active) | – | –
CN(C)Cc1c(C(=O)NCCOc2ccc(C(=O)NO)cc2)oc2ccccc12 | inactive | 1.69 µM (active) | inactive | 515 nM (active) and 332 nM (active) | 515 nM (active) and 296 nM (active) | – | –
